Laboratory results reported in PubChem BioAssay (Tox21).
Results filed as inconclusive are left out. A call without a number means that no potency is given here. A number with no mark means an inactive call. Calls of active or inactive are those of the source. Unless noted, calls follow the shape of the dose curve; as a rule, active = well fitted curve in the direction sought with a large enough effect in the repeat runs; inconclusive = weak or mixed curves; inactive = no such curve, though single readings can be large; an effect the other way counts as inactive or inconclusive.

Assays:
[1] = qHTS assay to identify small molecule agonists of the vitamin D receptor (VDR) signaling pathway - cell viability counter screen (AID 743224); also: nearly all actives have a fitted effect of over 50% in size; also: potency is read from the fitted curve at half-maximal effect
Procedure, shortened: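 In parallel with the bla FRET readout, cytotoxicity toward VDR-bla cells after 16 h compound exposure was assessed by CellTiter-Glo, with luminescence recorded after a 30 min room-temperature incubation.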

[2] = qHTS assay to identify small molecule antagonists of the vitamin D receptor (VDR) signaling pathway - cell viability counter screen (AID 743225); also: nearly all actives have a fitted effect of over 50% in size; also: potency is read from the fitted curve at half-maximal effect
Procedure, shortened: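 Cytotoxicity toward the VDR-bla HEK 293T line was scored by ATP-based CellTiter-Glo luminescence, read in the wells already used for the beta-lactamase readout after 16 h compound treatment under 3 nM 1-alpha,25-dihydroxyvitamin D3 stimulation.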

[3] = qHTS assay to identify small molecule agonists of the NFkB signaling pathway (AID 1159509; active = well fitted curve in the direction sought with a large enough effect in the signal ratio in the repeat runs, not every such curve was filed as active; the % refers to the signal ratio; also: series mostly up to about 61 µM)
Procedure, shortened: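 Pathway activation was measured in ME-180 cells stably expressing beta-lactamase under NF-kB response element control. Substrate cleavage was read as the 460/530 nm emission shift after 5 hr compound incubation.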

[4] = qHTS assay to identify small molecule agonists of the endoplasmic reticulum stress response signaling pathway (AID 1159516; active = well fitted activation curve with a large enough effect in the signal ratio in the repeat runs, not every such curve was filed as active; the % refers to the signal ratio)
Procedure, shortened: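 Beta-lactamase expression from the ER stress response element in HeLa reporter cells is quantified with the LiveBLAzer B/G FRET substrate, read at 405 nm excitation after 2 hr at room temperature, following 5 hr compound treatment at 37 C.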

[5] = qHTS assay to identify small molecule agonists of the endoplasmic reticulum stress response signaling pathway - cell viability counter screen (AID 1159517; calls by dose curve; also: series mostly up to about 61 µM; nearly all actives have a fitted effect of over 50% in size)
Procedure, shortened: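 ESRE-bla HeLa cells (1,500/well) were plated overnight at 37 C and exposed to compounds for 5 hr. After the 2 hr beta-lactamase substrate read, CellTiter-Glo went into the same wells, and luminescence was read after 30 min at room temperature.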

[6] = biological target: Nuclear receptor ROR-gamma (Homo sapiens) (UniProt P51449); experiment: qHTS assay to identify small molecule antagonists of the retinoid-related orphan receptor gamma (ROR-gamma) signaling pathway (AID 1159521;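 also: CHO cells with doxycycline inducible ROR-gamma driving an RORE luciferase reporter; top concentration of the series differs between compounds; nearly all actives have a fitted effect of over 50% in size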)
Procedure, shortened: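 Readout: ONE-Glo luciferase luminescence, 30 min at room temperature. System: Tet-on RORγ CHO, RORE-LUC. Sequence: compound 2 h, doxycycline 1 uM final, 16 h at 37 C.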

[7] = qHTS assay to identify small molecule agonists of the AP-1 signaling pathway (AID 1159526; calls by dose curve)
[8] = qHTS assay to identify small molecule antagonists of the retinoid-related orphan receptor gamma (ROR-gamma) signaling pathway - cell viability counter screen (AID 1159520); also: nearly all actives have a fitted effect of over 50% in size
Procedure, shortened: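 Cytotoxicity was read from cellular ATP (CellTiter-Glo luminescence) after 16 hr at 37 C with 1 uM doxycycline induction. The inducer was added 2 hr after compound transfer to Tet-on ROR gamma CHO cells.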

[9] = qHTS assay to identify small molecule agonists of the AP-1 signaling pathway - cell viability counter screen (AID 1159525; calls by dose curve; also: nearly all actives have a fitted effect of over 55% in size)
Procedure, shortened: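 Intracellular ATP by Cell Titer Glo luminescence (30 min, RT) in the same ME-180 AP-1-bla wells after the 5 h compound exposure at 37 °C. Normalised to tetra n-octyl ammonium bromide and DMSO controls.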

SMILES | Potency [1] | Potency [2] | outcome [3] | outcome [4] | outcome [5] | Potency [6] | Potency [7] | Potency [8] | outcome [9] | activity, negative = cytotoxicity [8] | viability change, negative = cytotoxic [9] | activation [7]
COc1ccc(S(=O)(=O)Nc2nnc(CC(C)C)s2)cc1 | inactive | inactive | inactive | inactive | inactive | inactive | inactive |  |  |  |  | 
O=C(CC(=O)C(F)(F)F)c1ccccc1 | inactive | inactive | inactive | inactive | inactive | inactive |  | inactive | inactive |  |  | 
CCCNC(C)C(=O)Nc1c(C)csc1C(=O)OC (configuration not stated) | inactive | inactive | inactive | inactive | inactive |  | inactive | inactive | inactive |  |  | 
CCN1CC(CCN2CCOCC2)C(c2ccccc2)(c2ccccc2)C1=O (configuration not stated) | inactive | inactive | inactive | inactive | inactive |  | inactive |  | inactive |  |  | 
Cc1ccc(C(C)C)cc1O | inactive | inactive | inactive | inactive | inactive | inactive |  | inactive | inactive |  |  | 
CCCCCCCOC(=O)CCC | inactive |  | inactive | inactive | inactive | inactive | inactive | inactive |  |  |  | 
NC(=O)Cc1cccc(C(=O)c2ccccc2)c1N | inactive | inactive | inactive | inactive | inactive |  | inactive | inactive | inactive |  |  | 
CC(C)(CO)[C@@H](O)C(=O)NCCC(=O)O | inactive | inactive | inactive | inactive | inactive |  | inactive | inactive | inactive |  |  | 
CCOc1ccc(NC(N)=O)cc1 | inactive | inactive | inactive | inactive | inactive |  | inactive | inactive | inactive |  |  | 
O=Cc1ccc(O)c(O)c1O |  | inactive | inactive | inactive | inactive | inactive |  | inactive | inactive |  |  | 
CC(C)S | inactive | inactive | inactive | inactive | inactive |  | inactive | inactive | inactive |  |  | 
COc1ccc2nc(NC(=O)Nc3ccccc3)sc2c1 | inactive | inactive | inactive | inactive | inactive | inactive |  | inactive | inactive |  |  | 
C=CCCCCCCCCO | inactive | inactive |  | inactive | inactive |  | inactive | inactive | inactive |  |  | 
CCCC(CCC)(C(=O)OCC)C(=O)OCC | inactive | inactive | inactive | inactive | inactive |  | inactive | inactive | inactive |  |  | 
OCc1c2ccccc2cc2ccccc12 |  | inactive | inactive | inactive | inactive | inactive |  | inactive | inactive |  |  | 
CC(C)=CCC[C@](C)(O)[C@@H]1CC=C(C)CC1 |  | inactive | inactive | inactive | inactive | inactive |  | inactive | inactive |  |  | 
Cc1ncc(CO)c(CN)c1O | inactive | inactive | inactive | inactive | inactive |  | inactive | inactive | inactive |  |  | 
C[C@@H]1CN(c2c(F)c(F)c3c(=O)c(C(=O)O)cn(C4CC4)c3c2F)C[C@H](C)N1 | inactive | inactive | inactive | inactive | inactive |  |  |  |  | 3.95% [at 19 µM] | 7.6% [at 15.8 µM] | -3.66% [at 15.8 µM]
CC(C)C[C@H](NC(=O)OCC1c2ccccc2-c2ccccc21)C(=O)O | inactive | inactive | inactive | inactive | inactive | inactive |  |  | inactive |  |  | 
CC(C)NCC(O)COc1ccc(CCOCC2CC2)cc1 (configuration not stated) | inactive | inactive | inactive | inactive | inactive |  | inactive | inactive | inactive |  |  | 
C[C@]12C(=O)OC(=O)[C@H]1[C@H]1C=C[C@@H]2C1 | inactive | inactive | inactive | inactive | inactive | inactive |  | inactive | inactive |  |  | 
CCC(=O)c1ccc2c(c1)N(CCCN(C)C)c1ccccc1S2 |  |  | inactive | inactive | inactive | inactive |  |  |  |  |  | 
C[C@]12CCC(=O)C=C1CC[C@@H]1[C@@H]2CC[C@@]2(C)[C@H]1CC[C@]2(O)C(=O)CO | inactive | inactive | inactive | inactive | inactive | inactive |  | inactive | inactive |  |  | 
Cc1nc(N)nc(N)c1-c1ccc(Cl)c(Cl)c1 | 3.35 µM (active) | 3.79 µM (active) | inactive | inactive | inactive | inactive |  | inactive | inactive |  |  | 
Cc1ccccc1C(=O)Nc1ccc(C(=O)N2CCCC(O)c3cc(Cl)ccc32)c(C)c1 (configuration not stated) |  | inactive | inactive | inactive | inactive | inactive |  |  | inactive |  |  | 
CC(=O)Oc1cc(C(C)C)c(OCCN(C)C)cc1C | inactive | inactive | inactive | inactive | inactive | inactive |  | inactive | inactive |  |  | 
O=C1Nc2ccc([N+](=O)[O-])cc2C1=O | inactive |  | inactive | inactive | inactive | inactive |  | inactive | inactive |  |  | 
O=CCCc1ccccc1 | inactive | inactive | inactive | inactive | inactive |  | inactive | inactive | inactive |  |  | 
CC(C)OC(C)C | inactive | inactive | inactive | inactive | inactive | inactive | inactive | inactive |  |  |  | 
